# Out of some 150,000 compounds screened, about 6,500 (4.3%) were called active. Another 12% or so got no clear call; they are omitted. This is one part of a sample in which actives are shown more often than they occur. No cut-off for these calls is given here.
# Biological target: T1, 15-hydroxyprostaglandin dehydrogenase [NAD(+)] (Homo sapiens) (UniProt P15428)
# T1 sequence (whole entry): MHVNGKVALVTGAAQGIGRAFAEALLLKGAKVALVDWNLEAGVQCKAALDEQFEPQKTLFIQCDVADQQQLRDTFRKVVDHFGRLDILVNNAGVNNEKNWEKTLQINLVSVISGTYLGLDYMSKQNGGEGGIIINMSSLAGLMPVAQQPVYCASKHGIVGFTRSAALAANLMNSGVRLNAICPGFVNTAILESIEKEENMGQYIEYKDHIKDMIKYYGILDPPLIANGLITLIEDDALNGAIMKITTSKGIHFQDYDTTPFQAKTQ
row,SMILES,Potency
1,O=C(O)c1cc(/N=N\c2ccc(S(=O)(=O)Nc3ccccn3)cc2)ccc1O,14.1 µM (active)
2,O=C(O)c1cc(/N=N/c2ccc(S(=O)(=O)Nc3ccccn3)cc2)ccc1O,15.8 µM (active)
3,O=C(/C=C\c1ccco1)Nc1nc(-c2ccccc2)cs1,inactive
